Hit rate of the full screen: of about 7,900 compounds, about 400 (5.1%) showed an effect of 50% or more. For the sample, strong results were picked, then their nearest neighbours and some compounds at random.

Sequence of Parkinson's disease protein 7 (PARK7/DJ1) (Q99497 whole entry, looked up, the tested form may be a part): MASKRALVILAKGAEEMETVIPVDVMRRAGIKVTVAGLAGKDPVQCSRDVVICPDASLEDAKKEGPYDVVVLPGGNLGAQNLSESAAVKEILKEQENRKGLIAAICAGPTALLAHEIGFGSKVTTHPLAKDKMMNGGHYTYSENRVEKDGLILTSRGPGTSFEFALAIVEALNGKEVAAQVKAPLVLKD

The target of this test is Parkinson's disease protein 7 (PARK7/DJ1) (human, UniProt Q99497). Description: primary screen, percent inhibition; read as competition with a fluorescent probe by fluorescence polarization; higher = more effect of the substance. Particulars: 100 µM. An outline of the steps:
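Covalent fragments at 100 μM final were incubated 2 h with 0.2 μM PARK7, then 20 nM probe JYQ-107 added for a further 2 h. Fluorescence polarization read at 480/520 nm; relative FP loss versus reference controls gave remaining enzyme activity.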
With `C=CC(=O)Nc1cccc(C(F)F)c1`, the Inhibition % amounted to 6.09%.

For the compound `O=C(C=Cc1nccs1)N1CCc2ccccc21`, the Inhibition % was 14.3%.

For the compound `CC1CCC(N(C(=O)CCl)C2CC2)CC1` (stereo not shown), the Inhibition % turned out to be 74.1%.

Take `COCCNC(=O)C(C#N)=Cc1c(Cl)cccc1Cl`: the Inhibition % was 2.17%.

`Nc1cncc(S(=O)(=O)F)c1`: the Inhibition % was determined as 95.6%.

On to `CC1(C)COCCN1Cn1nc(-c2ccccc2)oc1=O`, for which the Inhibition % is recorded as 8.59%.

As to `O=C(CCCl)N1CCN(c2ncccn2)CC1`, the Inhibition % is reported as 3.8%.

Consider `Cc1ccc(C=C(C#N)S(C)(=O)=O)s1`, for which the Inhibition % turned out to be 6.48%.

For the compound `Cc1nnc(CN(C#N)c2ccc(F)c(Cl)c2)o1`, the Inhibition % came to 5.26%.

With `CC1(C)OB(c2cccc(OC(F)F)c2)OC1(C)C`, the Inhibition % is 3.49%.

On to `C=CC(=O)N1CCC(C#N)(COC)CC1`, for which the Inhibition % turned out to be 5.2%.

For `C=CC(=O)N1C[C@@]2(C)CS(=O)(=O)C[C@@]2(C)C1`, the Inhibition % is on record as 5.67%.

Take `COC1CCN(c2nc(C#N)c(Cl)s2)CC1`: the Inhibition % was determined as 7.16%.

Regarding `Cc1ccccc1CCNC(=O)Cn1cnc(C#N)n1`, the Inhibition % came to 4.99%.

Regarding `CCc1cnccc1C(=O)N1CCCC(C2OCCO2)C1` (stereo not shown), the Inhibition % is reported as 12.5%.

In the case of `C=CC(=O)N1CCC(CN(C)Cc2scnc2C)C1` (stereo not shown), the Inhibition % came out at 13.2%.

Turning to `CC1(C)OB(c2ccc(N)cc2)OC1(C)C`, the Inhibition % amounted to 5.89%.

Regarding `O=C(CCl)Nc1nc(-c2ccco2)cs1`, the Inhibition % is listed as 21.8%.

For the compound `O=C(CCl)Nc1ccc(OC(F)F)c(Cl)c1`, the Inhibition % is reported as 45.8%.

With `O=C(O)C1CC(O)CN1C(=O)C=Cc1ccc(F)cc1` (stereo not shown), the Inhibition % worked out at 2.28%.

As to `CCn1cc(S(=O)(=O)Oc2cccc(F)c2)nc1C`, the Inhibition % was found to be 3.67%.

In the case of `CN(Cc1cc(Br)cs1)C(=O)CCl`, the Inhibition % was determined as 42.9%.

`Cc1ccc2cccc(OC(=O)N3CCCC3)c2n1`: the Inhibition % is reported as 13.5%.

`Cc1cc(C(=O)CCl)c(C)n1-c1ccccn1`: the Inhibition % turned out to be 71.3%.

`CCN(c1ccc(C(=O)CCl)cc1)S(C)(=O)=O`: the Inhibition % was determined as 95.1%.

As to `N#CCc1ccc(NC(=O)CCl)cc1`, the Inhibition % worked out at 88.8%.

For `C=CC(=O)Nc1cnc2c(C)cccn12`, the Inhibition % is given as 8.53%.

Turning to `O=C(CCl)Nc1cccc(Cl)c1`, the Inhibition % was 34.6%.

For the compound `C=CC(=O)N1CC(S(=O)(=O)N2CCc3ccccc32)C1`, the Inhibition % is reported as 3.57%.

For the compound `O=C(NCc1ccc2c(c1)OCO2)n1ccnc1`, the Inhibition % was determined as 99.9%.

For the compound `O=C1OCCC1N1CCN(C(=O)c2cccs2)CC1` (stereo not shown), the Inhibition % was 9.27%.

On to `CN(Cc1cc(C#N)ccc1F)C(=O)CCl`, for which the Inhibition % was found to be 50.3%.

For `CN1C(=O)C(C#N)=C(N)C12CCCC2`, the Inhibition % was found to be 9%.

Turning to `Cc1nccn1CC1CCCN1c1ccc(C#N)nc1` (stereo not shown), the Inhibition % came out at 0.293%.

As for `COc1ccccc1CN(C)C(=O)CCl`, the Inhibition % is reported as 98.6%.

Consider `CN(C#N)Cc1ccccc1`, for which the Inhibition % turned out to be 62.8%.

Turning to `C=CC(=O)NC1CC(OC)C1(C)C` (stereo not shown), the Inhibition % worked out at -3.29%.

`CN(Cc1ccc(Br)cc1)C(=O)CCl`: the Inhibition % was 52.8%.

Turning to `CCN(C(=O)CCl)c1ccc(F)cc1`, the Inhibition % was 31.3%.

As for `C=CC(=O)NCC1CCN(c2ccccc2)CC1`, the Inhibition % is recorded as 3.72%.

In the case of `CC(=O)c1ccccc1NC(=O)CCl`, the Inhibition % is on record as 19%.

Consider `CC1CC1C(=O)N1CCCC(CS(=O)(=O)F)C1` (stereo not shown), for which the Inhibition % amounted to 71.5%.

As for `N#CC(=Cc1cnn(-c2ccccc2)c1)C(=O)O`, the Inhibition % is recorded as 10.6%.

Turning to `CN1CCC(n2cc(-c3ccc(S(=O)(=O)F)cc3)nn2)C1=O` (stereo not shown), the Inhibition % is recorded as 9.08%.

Regarding `C=CC(=O)NCC1CCN(c2ccncc2)CC1`, the Inhibition % came to 15.3%.

In the case of `N#CC(=Cc1ccc(-c2ccc(Cl)cc2Cl)o1)C(N)=O`, the Inhibition % came out at 3.17%.

In the case of `O=C(CCl)N1CCC(C(=O)N2CCCCC2)CC1`, the Inhibition % turned out to be 18.3%.

For `C=CC(=O)NC1(C)CCC(C)CC1` (stereo not shown), the Inhibition % was found to be 29.1%.

As to `NC(=O)Cc1cc(=O)[nH]c(S)n1`, the Inhibition % amounted to 52.6%.

For `N#Cc1ccc(N2CCc3sccc3C2)cn1`, the Inhibition % was 27.1%.

`C=CC(=O)N1CCN(c2ncnc3sc(C)cc23)CC1`: the Inhibition % worked out at 0.554%.

For `CC(c1ccccc1)N(C)C(=O)Cn1cnc(C#N)n1` (stereo not shown), the Inhibition % amounted to 7.46%.

Regarding `O=S(=O)(F)CCc1ccccc1`, the Inhibition % stood at 4.21%.

Turning to `Cn1nccc1C(=O)CCl`, the Inhibition % was 15.4%.

In the case of `C=CC(=O)NCC1(C)CCOCC1`, the Inhibition % turned out to be 4.38%.

On to `N#Cc1ccnc(C(=O)O)c1`, for which the Inhibition % is listed as 1.71%.

Turning to `Cc1ccc(Sc2ccc(NC(=O)CCl)cc2)c(C)c1`, the Inhibition % was determined as 25.5%.

With `CCOC(=O)C1CCN(C(=O)CCl)CC1`, the Inhibition % was determined as 19.7%.

As for `CCc1ccc(NC(=O)CCl)cc1`, the Inhibition % is 99.1%.

On to `O=S(=O)(c1cc(Cl)ccc1Cl)n1ccnc1`, for which the Inhibition % came out at 7.81%.

For the compound `C=CC(=O)N1CCC(c2ccnn2C)CC1`, the Inhibition % was 4.28%.

For `CC(C)c1nc(C#N)cs1`, the Inhibition % was 5.66%.

For the compound `C=CC(=O)N1CCOCC1c1c(C)nn(C)c1C` (stereo not shown), the Inhibition % is on record as 12.6%.

Turning to `OB(O)c1ccc(OCC2CCCCO2)cc1` (stereo not shown), the Inhibition % is listed as 27.9%.

As to `C=CC(=O)N1CCC(CS(C)(=O)=O)C1` (stereo not shown), the Inhibition % is 4.28%.

For the compound `CCc1ccc(CNC(=O)CCl)s1`, the Inhibition % was determined as 4.03%.

Turning to `C=CC(=O)NCCC1CCOC1` (stereo not shown), the Inhibition % is on record as 4.58%.

With `Cn1c(=O)ccn(CC(=O)Nc2cccc(S(=O)(=O)F)c2)c1=O`, the Inhibition % stood at 99.6%.

Turning to `CS(=O)(=O)c1ccc(NC(=O)CCl)cc1`, the Inhibition % was determined as 51.8%.

`CC1(C)OB(c2cncc(F)c2)OC1(C)C`: the Inhibition % was 4.04%.

`C=CC(=O)NC1C(C)C(OC)C12CCC2` (stereo not shown): the Inhibition % stood at 50%.

For the compound `CCCc1nnc(NS(=O)(=O)c2ccc(S(=O)(=O)F)cc2)o1`, the Inhibition % was 49.9%.

Consider `OB(O)C1=CCN(Cc2cc3n(n2)CCC3)CC1`, for which the Inhibition % amounted to 33.1%.

On to `COc1ccc2nc(C#N)ccc2c1`, for which the Inhibition % is given as 3.18%.

With `Cc1cc(C)n(CCCNc2ccnc(C#N)c2)n1`, the Inhibition % came out at 3.45%.

For the compound `CC1(C)OB(c2ccc(F)cc2[N+](=O)[O-])OC1(C)C`, the Inhibition % is given as 3.67%.

In the case of `O=C(CCl)N1CCN(C(=O)CCl)CC1`, the Inhibition % was determined as 36.5%.

For `Cc1ccc(OC2CCCC2)c(B(O)O)c1`, the Inhibition % is given as 2.59%.

Regarding `O=C(CCCl)Nc1cccc(F)c1`, the Inhibition % is 5.31%.

The values are drawn from PMC9574860, “Chemical Toolkit for PARK7: Potent, Selective, and High-Throughput” (Journal of Medicinal Chemistry, 2022).
